Several values for one entry are separate records, joined by “and”; a condition that tells them apart may be missing. Equal values may be shown once. About 83,000 compounds went through this panel and 20% of them were active in at least one assay; those are over-represented in the sample as a whole.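 How to read the values: 0–100, growth inhibition (40 = 60% inhibited); 0, no net growth; -100 to 0, cell death (-40 = 40% of starting cells died; -100 = all dead).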 Unmarked numbers belong to inactive results. Activity calls are given as the source filed them. The calls were made as follows: active = growth percent below 10; inactive = the rest.
Experiments:
Experiment in all cases: NCI-60 one-dose screen, 48 h (100 = growth as untreated, 0 = no growth, -100 = all killed)
Settings in all cases: 10 µM unless noted
HCT-15 colon = tested on: HCT-15 colon
HT29 colon = tested on: HT29 colon
SNB-75 CNS = tested on: SNB-75 CNS
SNB-19 CNS = tested on: SNB-19 CNS
U251 CNS = tested on: U251 CNS
PC-3 prostate = tested on: PC-3 prostate
SK-MEL-5 melanoma = tested on: SK-MEL-5 melanoma
UACC-62 melanoma = tested on: UACC-62 melanoma
LOX IMVI melanoma = tested on: LOX IMVI melanoma
SK-MEL-28 melanoma = tested on: SK-MEL-28 melanoma

Row | SMILES | growth (HCT-15 colon) | growth (HT29 colon) | growth (SNB-75 CNS) | growth (SNB-19 CNS) | growth (U251 CNS) | growth (PC-3 prostate) | growth (SK-MEL-5 melanoma) | growth (UACC-62 melanoma) | growth (LOX IMVI melanoma) | growth (SK-MEL-28 melanoma)
1 | CC[C@H](C)[C@H](NC(=O)[C@H]1CCCCN1C)C(=O)N(C)[C@H](CCc1nc(C(=O)N[C@@H](Cc2ccccc2)C[C@H](C)C(=O)O)cs1)C(C)C | 27.3% | -3.57% (active) | 28.3% | 39.5% | 7.98% (active) | 29.1% | 5.59% (active) | 52.2% | 15.2% | 59.4%
2 | Cc1nnc([S-])o1.[Au+].c1ccc([PH+](c2ccccc2)c2ccccc2)cc1 | 8.98% (active) | 61.1% | 29.3% | 29.2% | 10.1% | 57.7% | 26.7% | 21.3% | 13.2% | 32.8%
3 | CC(C)CCC1C(=O)NC(=O)NC1=O | 101% | 98.4% | 104% | 115% | 97.6% | 98% | 103% | 96.7% | 104% | 101%
4 | O=C1NC(=O)C(=Cc2ccccc2)C(=O)N1 | 98.6% and 106% | 105% and 99% | 105% and 96.5% | 106% | 97.4% and 92.2% | 81% and 96.2% | 109% and 100% | 90.3% and 105% | 94% and 97.1% | 104% and 115%
5 | Cc1cc(N(CCCl)CCCl)ccc1C=Nc1ccc(-c2csc(-c3ccccc3)n2)cc1 | 103% | 112% | 84.6% | 79.4% | 85% | 69.6% | 80.8% | 58.8% | 80.2% | 105%
6 | CC1=C([Te]c2ccccc2)C(=O)c2ccccc2C1=O | -43.6% (active) | -22.7% (active) | -25.6% (active) | 2.43% (active) | -30.1% (active) | -30.8% (active) | -95% (active) | -24.9% (active) | -41.7% (active) | -64.4% (active)
7 | C/C(=C\c1ccn(-c2ccc(N)cc2F)n1)[C@@H]1C[C@@H]2O[C@]2(C)CCC[C@H](C)[C@H](O)[C@@H](C)C(=O)C(C)(C)[C@@H](O)CC(=O)O1 | 14% | 13.1% | -6.93% (active) | 26% | 18.9% | 17% | 8.85% (active) | 11.6% | 27.3% | 54.5%
8 | C[C@@H]1C/C=C\C(=O)O[C@H](/C=C/C#C/C=C/C(C)(C)[C@@H](O)c2cccc(O)c2Br)[C@@H](C)/C=C/[C@H](C)C[C@H](OC(N)=O)C1 | 2.46% (active) | 5.59% (active) | 32.7% | 53.6% | 24.5% | 33.5% | -61.5% (active) | -41.8% (active) | -2.94% (active) | 35.5%
9 | Oc1cc(Cl)ccc1Oc1ccc(Cl)cc1Cl | 14.4% | 87.4% | 48.3% | 23.7% | 8.21% (active) | 39% | -32% (active) | 24.4% | 11.5% | 46.8%
10 | C[C@]12CCc3sc(Nc4ccc(F)cc4F)nc3C1=CC[C@@H]1[C@@H]2CC[C@]2(C)C(=O)CC[C@@H]12 | 7.76% (active) | 30.1% | 69.4% | 74.1% | 40.7% | 52.9% | 76.9% | 67.6% | -49.7% (active) | 84.4%
11 | CCOC(=O)c1ccccc1C(=O)OCC | 93.8% | 102% | 83.3% | 105% | 99.9% | 113% | 110% | 91.4% | 97.9% | 114%
12 | CO[C@@H]([CH2][Hg][O]C(=O)c1ccccc1)[C@@H]([CH2][Hg][O]C(=O)c1ccccc1)OC | -93.1% (active) | 95.7% | 85.6% | 96.5% | 93.3% | 88.7% | 86.5% | 95.2% | 36% | 112%
13 | CC(=O)C(N)Cc1ccccc1 (stereo not given) | 103% | 103% | 86.7% | 99.3% | 84.2% | 83.6% | 107% | 92.6% | 95.1% | 114%
14 | COc1cc(C=C2C(=O)NC(=O)NC2=O)ccc1O | 103% | 99.2% | 96% | 96.7% | 98.7% | 103% | 109% | 92.7% | 102% | 131%
15 | Cn1cc(-c2csc(-c3cn(CCCCN4CCOCC4)c4ccc(F)cc34)n2)c2cccnc21 | 61.7% | -64% (active) | 61.9% | 88.2% | 67.3% | 49.3% | 48.1% | 22.8% | 67.6% | -87.1% (active)
16 | O=C(O)C(F)F | 106% | 100% | 113% | 111% | 108% | 105% | 99.7% | 102% | 99% | 116%
17 | CCCCCCCCCCCCCCCCCC1OCC(COC(=O)O[C@@H](C(=O)O[C@H]2C[C@@]3(O)[C@@H](OC(=O)c4ccccc4)[C@@H]4[C@]5(OC(C)=O)CO[C@@H]5C[C@H](O)[C@@]4(C)C(=O)[C@H](OC(C)=O)C(=C2C)C3(C)C)[C@@H](NC(=O)c2ccccc2)c2ccccc2)O1 (stereo not given in full) | 99.4% | 5.3% (active) | 37.7% | 49.1% | 40.8% | 39.9% | 60.4% | 43.1% | 37.5% | 58.4%
18 | c1ccc2c(c1)sc1ccccc12 | 103% | 99.8% | 85.3% | 98.4% | 99.3% | 84.7% | 91.1% | 100% | 93.9% | 105%
19 | COc1ccc2c(c1)C1(C)CCN(C)CC(C1)C2O (stereo not given) | 97.6% | 98.5% | 84.2% | 103% | 99.3% | 88.6% | 99.5% | 108% | 98.4% | 108%
20 | COc1ccc2c(c1)c(-c1nc(-c3c[nH]c4ncccc34)cs1)cn2CCCCN1CCOCC1 | -31.7% (active) | -84.4% (active) | 40.1% | 52.4% | 4.84% (active) | 30.1% | 26% | 20.4% | -34.7% (active) | -90.3% (active)
21 | C(=NC1CCCCC1)=NC1CCCCC1 | 108% | 101% and 91.9% | 87.5% and 79.6% | 103% and 83.9% | 117% | 97.5% and 48.6% | 103% and 61.4% | 104% and 87.6% | 109% | 97.2% and 94.9%
22 | CN1C2CCC1[C@@H](COC(=O)c1ccccc1)[C@@H](O)C2 (stereo not given in full) | 111% | 91.3% | 83.5% | 102% | 103% | 99.7% | 112% | 96% | 103% | 128%
23 | O=C(Cc1ccccc1)c1ccccc1 | 102% | 106% | 86.8% | 109% | 94.5% | 98.2% | 99.6% | 111% | 106% | 113%
